# From PubChem BioAssay (NCI)
# Compounds without any hit were thinned out: in the full panel of roughly 83,000, 20% have a hit.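 Step 1: grow cells in 96-well plates. Step 2: add test compound at a single concentration. Step 3: incubate 48 h. Step 4: record percent growth.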 Values without a mark were called inactive. Activity calls are given as the source filed them. The calls were made as follows: active = growth percent below 10; inactive = the rest.
# How the values were obtained:
# Experiment in all cases: NCI-60 one-dose screen, 48 h (100 = growth as untreated, 0 = no growth, -100 = all killed)
# DU-145 prostate = settings: 10 µM
# K-562 leukemia = settings: 10 µM
# MALME-3M melanoma = settings: 10 µM
# MDA-MB-231 breast = settings: 10 µM
# RXF 393 renal = settings: 10 µM
# SF-268 CNS = settings: 10 µM
# SF-295 CNS = settings: 10 µM
# SF-539 CNS = settings: 10 µM
# UACC-257 melanoma = settings: 10 µM
# M14 melanoma = settings: 10 µM
# HCT-15 colon = settings: 10 µM
# HT29 colon = settings: 10 µM
# SNB-75 CNS = settings: 10 µM
# SNB-19 CNS = settings: 10 µM
# U251 CNS = settings: 10 µM
# PC-3 prostate = settings: 10 µM
# SK-MEL-5 melanoma = settings: 10 µM
# UACC-62 melanoma = settings: 10 µM unless noted
# LOX IMVI melanoma = settings: 10 µM
# SK-MEL-28 melanoma = settings: 10 µM
Compound,growth (DU-145 prostate),growth (K-562 leukemia),growth (MALME-3M melanoma) [%],growth (MDA-MB-231 breast),growth (RXF 393 renal) [%],growth (SF-268 CNS) [%],growth (SF-295 CNS),growth (SF-539 CNS),growth (UACC-257 melanoma),growth (M14 melanoma),growth (HCT-15 colon),growth (HT29 colon),growth (SNB-75 CNS),growth (SNB-19 CNS) [%],growth (U251 CNS) [%],growth (PC-3 prostate),growth (SK-MEL-5 melanoma),growth (UACC-62 melanoma),growth (LOX IMVI melanoma),growth (SK-MEL-28 melanoma) [%]
O=C1C=C(Nc2ccc([N+](=O)[O-])cc2)c2ccccc2C1=O,68.9%,13.2%,51.6,22.5%,69.2,55.6,53.1%,36.8%,48.8%,13.3%,31.2%,99.4%,42.9%,52.8,28.5,23.9%,11.7%,17.7%,9.66% (active),50.3
O=C1c2ccccc2C(=O)c2c1ccc(C(=O)O)c2[N+](=O)[O-],107%,77.3%,98.1,79%,128,111,105%,96%,105%,87.2%,105%,93.8%,91.2%,109,99.6,94.8%,109%,106%,88.4%,101
Brc1cnc2ccccc2c1,102%,107%,94.6,113%,121,97.2,101%,103%,103%,97.7%,101%,102%,106%,95.5,103,97%,106%,93.4%,101%,113
OCC(O)C(O)C(O)C(O)/C=N/O (stereo unspecified),108%,111%,110,97.5%,98.9,98,105%,106%,62.3%,94.7%,105%,103%,96.1%,98.3,91,73.2%,101%,93.3%,98.3%,114
CSC[C@H](NC(=O)COc1cccc2cnccc12)C(=O)NC(Cc1ccccc1)C(O)C(=O)N1CSC[C@H]1C(=O)NC(C)(C)C (stereo partly specified),98.9%,107%,105,93.8%,100,94.4,97.4%,103%,106%,99.3%,96.3%,108%,-20.5% (active),103,102,96.3%,102%,98.3%,102%,
Nc1nc(OCc2ccccc2)c2[nH]cnc2n1,99.2%,80.4%,98.3,97.9%,98.8,109,96.8%,89.7%,97.8%,90.6%,63.7%,105%,8.69% (active),104,100,84.4%,94%,86.1%,83.1%,
N#C/C(=C\c1cc(O)c(O)c(O)c1)C(N)=O,93.6%,71.9%,115,102%,99.6,107,87.7%,94%,105%,92.2%,88.6%,103%,-17.7% (active),101,93,46.5%,101%,98.1%,92.3%,
C/C(=N/NC(N)=O)c1ccco1,110%,88.3%,93.4,118%,108,104,104%,101%,83%,91.8%,102%,99.5%,91.5%,101,96.8,76.3%,105%,102%,95.4%,117
CCCC(C)OCC(=O)O (stereo unspecified),106%,112%,90.7,105%,96.4,99.2,98.5%,102%,90.2%,106%,104%,109%,85.8%,100,93.5,98.4%,99.8%,110%,99.1%,97.9
CCOC(=O)c1cc2cccc(OC)c2oc1=O,123%,99%,115,107%,122,111,130%,107%,98.2%,99.4%,97.3%,113%,99.5%,105,105,106%,105%,89.8%,104%,116
O=C(/C=C/C(=O)c1ccccc1)c1ccccc1,115%,41.9%,131,110%,118,107,99%,114%,119%,111%,79.2%,100%,104%,109,93.6,125%,105%,93.4%,92.1%,117
CC(=O)Cc1ccc(-c2ccccc2)cc1,107%,108%,77.1,95.9%,102,98,99.8%,108%,98.8%,109%,103%,111%,98.5%,101,98.3,97.1%,98.7%,87.5%,100%,114
Clc1ccc(-c2n[nH]c3c2Cc2ccccc2-3)cc1Cl,130%,92.4%,102,98%,154,109,99.5%,95.6%,-6.12% (active),100%,87.8%,106%,84.9%,93.8,97.9,92.4%,95.6%,91.2%,97.4%,114
COCCOCCCl,110%,97.5%,112,118%,119,101,102%,106%,104%,101%,99.3%,105%,95.9%,103,105,84.5%,92.1%,104%,98.5%,114
COc1cc2cc(c1Cl)N(C)C(=O)C[C@H](OC(=O)[C@H](C)N(C)C(C)=O)[C@]1(C)O[C@H]1[C@H](C)[C@@H]1C[C@@](O)(NC(=O)O1)[C@H](OC)C=C/C=C(\C)C2,-40.4% (active),-2.18% (active),33.7,-13.1% (active),13.3,23.5,-13.8% (active),-23.5% (active),12.4%,-26.2% (active),-14.5% (active),-29.3% (active),-49% (active),14.4,11.5,0.19% (active),-24.4% (active),9.3% (active),18.4%,
CN(C)C(=O)Oc1cccc([N+](C)(C)C)c1,113%,104%,131,91.1%,114,106,96.8%,106%,97.8%,126%,95.6%,115%,85.1%,105,97.9,98.5%,94.9%,104%,105%,108
COC(=O)c1ccccc1Br,102%,111%,98.5,112%,110,101,95.1%,102%,114%,88.9%,99.6%,110%,80.5%,96.4,106,80%,107%,94.4%,98.4%,159
